GLD-1 TGE inh – GLD-1-TGE RNA interaction inhibition (C. elegans); actives 0.44% (n = 320,000); inhibition, % at 5.96 µM; purified GLD-1 + fluorescein TGE RNA, fluorescence polarization;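 active means percent inhibition above a per-plate cutoff, the plate mean of test compounds plus 3 SD, cut at about 30% in these data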
Mcl-1 Bim block – human Bim-Mcl-1 interaction inhibition | Q07820 | Bead-based flow cytometry, Bim peptide-Mcl-1 binding | inhibition, % at 10 µM | actives 0.1% (n = 190,000) | AID 1009; in the data active means inhibition above about 40%
Target sequence (Q07820 whole entry, looked up): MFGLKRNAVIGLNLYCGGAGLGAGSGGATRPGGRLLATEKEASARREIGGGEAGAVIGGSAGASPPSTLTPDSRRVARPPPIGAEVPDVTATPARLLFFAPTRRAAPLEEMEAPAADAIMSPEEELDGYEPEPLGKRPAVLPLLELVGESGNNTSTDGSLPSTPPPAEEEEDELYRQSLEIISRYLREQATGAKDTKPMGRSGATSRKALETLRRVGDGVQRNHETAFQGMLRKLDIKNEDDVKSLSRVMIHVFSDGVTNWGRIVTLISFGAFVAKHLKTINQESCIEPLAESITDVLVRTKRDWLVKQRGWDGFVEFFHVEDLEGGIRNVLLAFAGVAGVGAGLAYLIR
MCL1-BIM inh – inhibitors of human MCL1 binding to BIM-BH3 peptide | inhibition, % at 10.9 µM | GST-MCL1 / FITC-Bim-BH3 fluorescence polarization | Q07820 | AID 2057 | actives 0.68% (n = 320,000);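 active means inhibition above the mean inhibition of all tested compounds plus 3 SD, set per campaign, cut at about 40% in these data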;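 further: higher means more loss of mP so more displacement of Bim peptide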
Mcl1 Bid PPI – Mcl-1/Bid interaction inhibition. Q07820. TR-FRET Mcl-1/Bid-Dy647 peptide binding, 1536-well. inhibition, % at 21.7 µM. actives 0.97% (n = 220,000). AID 1021;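 active means compounds that cut the binding signal by more than half at the single screening dose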;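 further: His-tagged Mcl-1 with europium anti-His antibody binding Bid BH3 peptide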
Bcl-xL primary – inhibitors of human Bcl-xL. inhibition, % at 10.9 µM. Q07817. actives 0.7% (n = 320,000). GST-Bcl-xL / FITC-Bim BH3 peptide fluorescence polarization. AID 2129;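 active means inhibition above the mean of all tested compounds plus 3 SD, cutoff set per campaign, cut at about 30% in these data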;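 further: inhibitors lower millipolarization by displacing the labeled peptide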
Mcl1 Noxa PPI – disrupts binding of human Mcl-1 to Noxa peptide; Q07820; TR-FRET Mcl-1/Noxa peptide binding, 2 h; inhibition, % at 21.7 µM; actives 1.5% (n = 220,000); AID 1022;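 active means compounds that cut the protein-peptide binding signal by more than 50% relative to plate controls in a single-dose test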;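 further: His-tagged Mcl-1 with rhodamine Noxa BH3 peptide and terbium anti-His antibody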
Numbers stand for hits; n = inactive; x = no result shown. Hits are enriched below; roughly 2.3% of the tested compounds scored in any of these assays.

SMILES | GLD-1 TGE inh | Mcl-1 Bim block | MCL1-BIM inh | Mcl1 Bid PPI | Bcl-xL primary | Mcl1 Noxa PPI
Cc1ccc(-n2c(O)c(C=NCc3ccccn3)c3ccccc3c2=O)cc1C | n | n | n | n | n | n
CCOc1cc(C=O)ccc1OCC(N)=O | n | n | n | n | n | n
Fc1ccccc1N1CCN(Cc2cc(-c3ccccc3)on2)CC1 | n | x | n | x | n | x
O=C(Nc1ccc(N2CCOCC2)cc1)c1nc2ccccc2s1 | n | x | n | n | n | n
O=c1c2cnn(-c3ccccc3)c2nc(-c2cccs2)n1-c1cccc(Cl)c1 | n | n | n | 79.3 | n | n
O=C(O)c1cc(N/N=C/c2ccc(N3CCOCC3)s2)ccc1Cl | n | n | n | n | n | 85.9
CCCCC1=CC2=CC(=O)C(C)(OC(=O)C3CCCC3)C(=O)C2=CO1 (stereo not drawn) | 36.2 | x | n | n | n | n
c1ccc(-c2nccc(-c3ccc(-n4cnc5ccccc54)cc3)n2)cc1 | n | n | n | 55 | n | n
Cc1nc(Cl)nc(N(C)c2ccccc2)c1[N+](=O)[O-] | n | x | n | n | n | n
CSC1=NSC2=NC(=O)/C(=C/c3coc4ccc(O)cc4c3=O)C(=N)N12 | n | n | n | n | 52 | 62
O=C(CNC(=O)c1ccc(Cl)cc1Cl)OCn1nnc2ccccc2c1=O | n | x | n | x | n | x
Oc1cccc(/C=N/NC(=S)Nc2cccnc2)c1O | n | n | n | n | n | 66
COC(=O)c1ccccc1NC(=O)c1ccc(-c2ccc(Br)cc2)o1 | n | n | n | n | n | n
Cn1c(CNC(=O)CCNC(=O)c2cccc(Br)c2)cc(=O)n(C)c1=O | n | x | n | x | n | x
CCN(CC)S(=O)(=O)c1ccc(NC=C(C#N)C#N)cc1 | n | x | n | n | n | n
Cc1ccccc1NC(=S)N/N=C1\CC(C)(C)Oc2ccc(O)cc21 | n | n | n | n | 82 | n
O=C(NCCSCc1ccc(Cl)cc1)c1cccs1 | n | x | n | n | n | n
COc1ccc(-c2nc3ccc(C(=O)NCC(OC)OC)cc3nc2-c2ccc(OC)c(OC)c2)cc1OC | n | x | n | x | n | x
COc1ccc2nc(Nc3nc(CSc4nc5ccccc5[nH]4)cc(=O)[nH]3)nc(C)c2c1 | n | n | n | 56 | n | n
COc1ccc(S(=O)(=O)Oc2ccc3c(c2)O/C(=C\c2cccnc2)C3=O)cc1 | n | n | n | n | n | n
O=C(N/N=C/c1c[nH]c2ccccc12)c1cc(-c2ccc(-c3ccccc3)cc2)n[nH]1 | n | n | n | 52 | n | n
O=C(O)CN1C(=O)/C(=C\c2cc(Br)ccc2OCc2ccccc2Cl)SC1=S | n | x | 57 | x | n | x
Oc1nc(Nc2cccc(Cl)c2)sc1/C=C1\C=Nc2ccccc21 | n | n | n | n | n | n
Cc1ccccc1NC(=O)/C(C#N)=C\c1cccnc1 | n | n | n | n | n | n
CC(C)(C)C1CCC(C(=O)OCC(=O)N2CCN(C(=O)c3ccco3)CC2)CC1 (stereo not drawn) | n | n | n | n | n | n
SMILES | GLD-1 TGE inh | Mcl-1 Bim block | MCL1-BIM inh | Mcl1 Bid PPI | Bcl-xL primary | Mcl1 Noxa PPI
COC(=O)C(CC(C)C)NC(=O)c1ccc(F)cc1 (stereo not drawn) | n | n | n | 98 | n | n
CCOC(=O)C(=O)c1c(-c2ccc(C)cc2)nc2ccccn12 | n | n | n | n | 63 | n
O=C(CN1CCN(C(=O)c2ccco2)CC1)Nc1c2c(nc3c1CCC3)CCCC2 | x | n | x | 51 | x | n
O=C(Nc1scc(-c2ccccc2)c1C(=O)O)c1ccco1 | n | n | n | n | n | n
CCc1nc2ccc(C(=O)NCCc3ccc(OC)c(OC)c3)cc2nc1CC | n | x | n | x | n | x
CN(C)c1ccc(NS(=O)(=O)c2ccc(Cl)cc2)cc1 | n | n | n | n | n | 60.8
CCOC(=O)C1CCN(C(=O)Cn2nc(C)n3cccc3c2=O)CC1 | n | x | n | x | n | x
O=C(c1ccco1)N(CCC(c1ccccc1)c1ccco1)Cc1ccco1 (stereo not drawn) | n | n | n | n | n | 62.2
O=C1CCC(c2ccccc2)(C2CCN(Cc3ccccc3)CC2)C(=O)N1 (stereo not drawn) | n | x | n | x | n | x
